As usually defined, the AC50 is the concentration giving half of the maximal activity seen.

Inconclusive results are not listed. The source made the active and inactive calls. The calls were made as follows, unless noted: active = hit-call score of the fitted dose curve at least 0.9, where 1 is the maximum; inactive = score below 0.9.

Estrogen receptor (Homo sapiens), sequence (P03372 whole entry, looked up): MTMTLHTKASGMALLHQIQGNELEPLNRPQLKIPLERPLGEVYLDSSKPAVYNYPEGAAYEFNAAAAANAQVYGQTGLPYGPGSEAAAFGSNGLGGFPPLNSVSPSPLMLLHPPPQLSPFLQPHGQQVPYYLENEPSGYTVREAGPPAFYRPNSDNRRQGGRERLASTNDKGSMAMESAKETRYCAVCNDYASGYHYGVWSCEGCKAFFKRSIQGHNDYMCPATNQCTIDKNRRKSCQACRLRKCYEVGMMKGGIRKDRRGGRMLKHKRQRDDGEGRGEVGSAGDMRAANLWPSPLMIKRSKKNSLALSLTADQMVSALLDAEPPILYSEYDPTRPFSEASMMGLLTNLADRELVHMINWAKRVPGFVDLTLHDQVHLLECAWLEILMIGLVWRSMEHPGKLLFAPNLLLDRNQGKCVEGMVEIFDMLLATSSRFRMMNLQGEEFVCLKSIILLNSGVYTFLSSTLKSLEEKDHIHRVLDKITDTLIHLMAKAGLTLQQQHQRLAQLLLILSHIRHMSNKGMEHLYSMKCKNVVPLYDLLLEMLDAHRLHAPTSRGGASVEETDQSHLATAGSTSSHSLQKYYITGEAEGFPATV

For the first test, the target named is Estrogen receptor (Homo sapiens) (UniProt P03372). As to the kind of experiment: CCTE_Deisenroth_AIME_384WELL_LUC_Active: CCTE's 384-well Estrogen Receptor Transactivation Assay with AIME metabolic competence (ERTA luciferase; metabolism positive), Deisenroth Lab (AID 2284030; active = hit-call score of the fitted dose curve at least 0.9, where 1 is the maximum). A digest of the protocol:
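Readout: bioluminescent luciferase induction in VM7Luc4E2 cells 24 hour after receiving medium from a 2 h rat hepatic S9 (induced, alginate microsphere) metabolism step. Concentrations 0.002 - 200 uM; activity scaled to 17beta-estradiol positive control.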
Regarding `C(=C(c1ccccc1)c1ccccc1)c1ccccc1`, the AC50 is 4.42 µM (active).

Turning to `CNC(=S)NC`, the compound was classed as inactive.

Turning to `CC/C=C\CCOC(C)=O`, the outcome was inactive.

`CCCCCCC(C)OC(=O)CCCCC(=O)OC(C)CCCCCC` (stereo unspecified): the call was inactive.

Tested on in another test: not listed separately
As to the kind of experiment: CCTE_Shafer_MEA_dev_firing_rate_mean: CCTE's Neural Network Formation Assay for Mean Firing Rate, Shafer Lab (AID 2284031).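 As to AC50: curve fitted for loss of firing so AC50 reflects decreased mean firing rate.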 A digest of the protocol: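 Primary rat cortical neurons on 48-well, 16-electrode MEAs (PEI-coated, laminin at plating), exposed from day 0 with compound renewed at DIV 5 and 9. Spikes recorded DIV 5, 7, 9, 12; well-mean firing rate collapsed to trapezoidal AUC, loss-of-signal vs DMSO.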
Turning to `FC(F)(F)C(F)(F)CNCC(F)(F)C(F)(F)F`, the outcome was inactive.

In the case of `O=S(=O)(OCCOC(F)(F)F)C(F)(F)F`, the result was inactive.

For the compound `FC(F)(F)C(F)(F)C(F)(F)C(F)(F)C(F)(F)CCI`, the call was inactive.

For `CC(C)(C)C(=O)CC(=O)C(F)(F)C(F)(F)C(F)(F)F`, the compound was called inactive.

Consider `FC(F)(F)C(F)(F)C(F)(F)C(F)(F)C(F)(F)C(F)(F)CC1CO1` (stereo unspecified), for which the outcome was inactive.

`C=CC(=O)OCC(F)(F)C(F)(F)C(F)(F)C(F)(F)COC(=O)C=C`: the AC50 is 4.34 µM (active).

As to `N=C(N)C(F)(F)C(F)(F)C(F)(F)C(F)(F)C(F)(F)C(F)(F)C(F)(F)F`, the outcome was inactive.

As for `O=S(=O)(OCC(F)F)C(F)(F)F`, the compound was called inactive.

As to `O=C(O)C=C(C(F)(F)F)C(F)(F)F`, the outcome was inactive.

On to `OC[C@@H](O)[C@@H](O)[C@H](O)[C@@H](O)CO`, for which the call was inactive.

With `CC(CCl)OP(=O)(OC(C)CCl)OC(C)CCl` (stereo unspecified), the result was inactive.

For the compound `OCC(F)(F)C(F)(F)C(F)(F)C(F)F`, the compound was classed as inactive.

As for `O=C(O)C(F)(F)C(F)(F)C(F)F`, the call was inactive.

Consider `O=C(O)C(F)(F)C(F)(F)C(F)(F)C(F)(F)C(F)(F)C(F)(F)C(F)(F)C(F)(F)C(F)(F)C(F)F`, for which the compound was called inactive.

As for `O=C(O)C(F)(F)C(F)(F)C(F)(F)C(F)(F)C(F)(F)C(F)(F)C(F)(F)C(F)(F)Cl`, the result was inactive.

As to `OCC(F)(F)C(F)(F)C(F)(F)F`, the result was inactive.

Regarding `O=C(O)C(F)(F)C(F)(F)C(F)(F)F`, the compound was classed as inactive.
